rat GALR2 ag: activates the rat galanin receptor 2. cell-based GALR2 agonist screen. activation, % at 10 µM. O08726. hit rate 0.5% among 16,000. AID 833; in the data active = activation above about 15%
TLR4 MyD88 blk: blocks binding of human TLR4 to MyD88 | O00206 | Cell-based TLR4-MyD88 binding inhibition assay | inhibition, % at 10 µM | hit rate 0.06% among 16,000 | AID 811; in the data active = inhibition above about 45%
Target sequence (O00206 whole entry, looked up): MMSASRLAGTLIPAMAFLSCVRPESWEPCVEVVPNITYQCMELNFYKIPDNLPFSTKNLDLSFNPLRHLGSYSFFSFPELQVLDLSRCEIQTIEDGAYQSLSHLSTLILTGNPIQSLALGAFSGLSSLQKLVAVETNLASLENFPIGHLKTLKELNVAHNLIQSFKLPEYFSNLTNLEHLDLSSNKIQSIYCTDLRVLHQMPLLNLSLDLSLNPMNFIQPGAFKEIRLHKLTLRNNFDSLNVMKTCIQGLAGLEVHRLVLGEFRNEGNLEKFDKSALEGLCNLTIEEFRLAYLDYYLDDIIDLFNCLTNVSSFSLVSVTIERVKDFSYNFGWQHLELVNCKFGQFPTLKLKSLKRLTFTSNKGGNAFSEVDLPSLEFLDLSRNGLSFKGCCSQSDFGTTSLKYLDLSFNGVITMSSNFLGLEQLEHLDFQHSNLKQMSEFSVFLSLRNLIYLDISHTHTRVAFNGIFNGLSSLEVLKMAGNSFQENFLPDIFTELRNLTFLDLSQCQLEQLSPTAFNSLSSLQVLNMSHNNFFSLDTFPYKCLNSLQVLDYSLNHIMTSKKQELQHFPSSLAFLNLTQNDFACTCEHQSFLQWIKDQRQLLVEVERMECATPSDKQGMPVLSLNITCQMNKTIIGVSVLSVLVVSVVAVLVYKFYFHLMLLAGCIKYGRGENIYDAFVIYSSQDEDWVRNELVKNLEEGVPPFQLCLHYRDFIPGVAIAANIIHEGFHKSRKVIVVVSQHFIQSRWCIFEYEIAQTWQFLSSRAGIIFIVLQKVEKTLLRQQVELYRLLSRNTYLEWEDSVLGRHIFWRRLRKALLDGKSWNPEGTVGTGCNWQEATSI
An asterisk follows results filed as active; nt = not tested or not shown. The list is not random: actives were taken first. Their share in the collection is about 0.52%.

SMILES	rat GALR2 ag	TLR4 MyD88 blk
CCOC(=O)c1c(C)csc1NC(=O)c1cccs1	19*	2
COc1ccc(S(=O)(=O)N2CCN(c3ccc(C(F)(F)F)cc3[N+](=O)[O-])CC2)cc1OC	80*	-2
Cc1occc(=O)c1OCc1ccc(Cl)cc1	1	5
CC(C)(C)c1ccc(C(=O)N2CCCCC2)s1	-4	8
CCc1ccc(-n2nnnc2/C=C/N2CCOCC2)cc1	-9	1
CC(C)(C)c1ccc(Oc2ccc(NC(=O)CSCC(=O)O)cn2)cc1	-5	8
CCOc1ncnc2c1nnn2Cc1ccccc1Cl	20*	-4
CC(=O)Nc1ccc(OC(F)(F)F)cc1Cl	-3	4
Cc1cn[nH]c1-c1cccs1	-6	-8
Cc1cc(C)n(-c2ncnc3c2nnn3Cc2ccccc2Cl)n1	-3	8
O=[N+]([O-])c1cccc(-c2c[nH]c(=S)[nH]2)c1	-7	-2
CC(C)(O)C#Cc1ccc(/C=N/O)cc1	-8	0
CCCc1nn(S(=O)(=O)c2ccc(F)cc2F)cc1C(=O)OCC	-6	3
CSc1nc(-c2cccs2)cc(C(F)(F)F)c1C#N	31*	-6
CCOC(=O)Cn1c(=O)c(-c2nc(-c3ccc(Cl)cc3)cs2)cn(C(C)C)c1=O	16*	0
CCCCNC(=O)N1CCN(c2ncc(Br)cn2)CC1	-5	4
O=S(=O)(Nc1cccc2nsnc12)c1ccc(Cl)s1	-6	4
CCOC(=O)/C(C#N)=C/c1cn(-c2ccccc2)nc1-c1ccccc1	69*	5
CCOC(=O)Cn1c(=O)sc2ncc(Br)cc21	-6	5
CC(C)S(=O)(=O)/C(C#N)=C/Nc1ccc(Cl)cc1	1	-6
CC(C)n1cc(-c2nc(C(=O)NNC(=O)C(C)(C)C)cs2)c(=O)n(Cc2ccccc2)c1=O	-2	-1
Cc1ccc(-c2nc(NC(=O)c3c(C)noc3C)sc2C)cc1Cl	-10	1
OC(COc1ccc(N=Cc2ccc(Cl)cc2)cc1)CN1CCCCC1 (stereo not given)	-7	15
Cc1ccc(S(=O)(=O)NC(=O)Nc2ccccc2N2CCCCC2)cc1	-8	-5
CC(C)Nc1c(-c2ccccc2)oc2ccc(C(=O)O)cc2c1=O	28*	-11
SMILES	rat GALR2 ag	TLR4 MyD88 blk
CCOC(=O)/C(C#N)=C/c1ccccc1	-5	-7
Cc1nn(C)c(C(=O)O/N=C(\N)c2ccc([N+](=O)[O-])o2)c1[N+](=O)[O-]	-7	-19
Cc1ccc(S(=O)(=O)NC(N)=NCCCC(NC(=O)OCc2ccccc2)C(=O)O)cc1 (stereo not given)	-6	7
CC(Oc1ccc2oc3ccccc3c(=O)c2c1)C(=O)O (stereo not given)	0	-2
N#CC(C#N)=NNc1ccc(Cl)c(Cl)c1C#N	-5	-3
CN(C)/C=C(\C#N)C(=O)Nc1ccc(F)c(Cl)c1	-5	nt
NC(=S)N/N=C/c1ccc2c(c1)OCO2	-8	-1
Fc1ccc(N2CCN(Cc3cnc(-c4ccccc4)[nH]3)CC2)cc1	-6	-5
Cc1cc(SCc2[nH]nc3oc(=O)cc(C)c23)c(C)cc1Cl	-3	9
O=C(Nc1ccccc1)Nc1ccccc1Sc1ncc([N+](=O)[O-])s1	-10	-11
O=C1c2ccccc2S(=O)(=O)N1Cc1ccc2nsnc2c1	-6	4
COc1ccc(Cl)c(OC)c1NC(=O)NC(=O)c1c(Cl)cc([N+](=O)[O-])cc1Cl	-2	4
CCOC(=O)CNc1ccc(C(F)(F)F)cc1	61*	-5
COc1ccc(-c2cc(C(F)(F)F)n3nc(C4CC4)cc3n2)cc1	-6	-5
Cc1nc(-c2noc(C)n2)no1	-9	13
NC(=O)C1=CCc2ccccc21	-6	6
CSc1nc(N)nc(-c2cccs2)c1C#N	-4	21
CCOC(=O)c1c(NC(=S)Nc2cc(C)nn2-c2ccccc2)sc(C)c1C	-9	2
CCOC(=O)NC(=S)Nc1ccc(C(C)(C)C)cc1	-6	-10
CCOC(=O)c1c(C)csc1NC(=O)Nc1c(Cl)cccc1Cl	-6	0
Cc1nc(-c2cccnc2)cs1	-5	2
CCOC(=O)/C(C)=N/NC(N)=S	-6	1
CC12CCC(C/C1=N\O)C2(C)C (stereo not given)	-6	-8
N#C/C(=C\c1c(Cl)cccc1Cl)C(=O)Nc1ccc(F)c(Cl)c1	20*	-5
COc1cc(-c2n[nH]c(=S)n2C2CCCCC2)cc(OC)c1OC	-7	-13
SMILES	rat GALR2 ag	TLR4 MyD88 blk
COc1ccc(/C=C2/N=C(c3ccccc3)NC2=O)cc1	15*	-2
CCOC(=O)/C(C#N)=C/N1CCN(c2ccc(C(F)(F)F)cc2[N+](=O)[O-])CC1	1	nt
CS(=O)(=O)/C(C#N)=C/N=S(C)(=O)c1ccsc1 (stereo not given)	-6	2
COc1ccc(/C=C2/N=C(c3ccccc3)NN(Cc3ccccc3)C2=O)cc1	-7	2
CCOC(=O)c1nn(-c2ccccc2)c2nc(=O)c(C#N)c(-c3ccccc3)n12	-8	-4
Cc1nnsc1C(=O)Oc1cccnc1	-2	-2
CN1C2CCC1CC(NC(=O)CSCc1ccc(Cl)cc1Cl)C2 (stereo not given)	51*	-11
COc1ccc(C(=O)Nc2nc(-c3ccc(C)c(Cl)c3)c(C)s2)cc1	17*	2
COc1ccc(Br)c(C(=O)NCc2ccc(Cl)cc2)c1	-4	5
CCn1nc(C)c([N+](=O)[O-])c1C(=O)NCC(=O)c1ccc(Cl)cc1	-8	-3
COc1ncc(C#N)c(N)n1	-5	-10
Cn1sc(=O)c2cc(S(=O)(=O)Nc3ccccc3N3CCCCC3)ccc21	16*	-7
CN1C2CCC1CC(NC(=O)CS(=O)(=O)c1ccc(F)cc1F)C2 (stereo not given)	-7	-29
CCOC(=O)CSc1c(C)[nH]c2ccccc12	-8	-13
CC12CCC(=O)C=C1CCC2=O (stereo not given)	-3	53*
CC(=O)NC(=O)c1ocnc1C	-8	6
CCCCc1ccc(NC(=O)N2CCN(Cc3ccc4c(c3)OCO4)CC2)c(C)c1	-8	5
N#CC(C#N)=CNc1ncccn1	-5	-4
N#C/C(=C\NCc1cccs1)S(=O)(=O)Cc1ccc(Cl)cc1	-4	1
OC(COc1ccc(C23CC4CC(CC(C4)C2)C3)cc1)CN1CCCCC1 (stereo not given)	27*	-6
O=[N+]([O-])c1ccc(C2=CN(c3ccc(Cl)cc3)C(O)=CO2)cc1	-8	-16
CC(C)(C)C(C)(C#N)Nc1ccc(Cl)cc1 (stereo not given)	45*	8
N#C/C(=C\c1ccccc1OC(F)(F)F)S(=O)(=O)c1ccccc1	-5	-11
N#Cc1cnc(Oc2ccc(Cl)cc2)nc1N	21*	-1
CCOC(=O)c1c(NC(=O)c2ccc3ncccc3c2)sc(C)c1C	42*	nt
SMILES	rat GALR2 ag	TLR4 MyD88 blk
Clc1ccc(-n2nnc(/C=C/C=C/N3CCOCC3)n2)cc1	30*	-4
Cc1[nH]c2ccccc2c1SCc1n[nH]c(=S)n1C	20*	-7
CC(C)(O)C#Cc1ccccn1	27*	3
COc1ccc(CN=C(C)c2c(O)c3ccccc3n(C)c2=O)cc1	1	3
N#Cc1c(C(F)(F)F)c([N+](=O)[O-])c(-c2cccc([N+](=O)[O-])c2)[nH]c1=O	25*	-9
O=C1Nc2ccc(OC(F)(F)F)cc2C1=O	26*	10
COc1ccc(-c2cc(C(F)(F)F)n3nc(-c4ccco4)cc3n2)cc1OC	27*	7
N/C(=N\c1ncn[nH]1)N/N=C/c1c(Cl)cccc1Cl	-10	11
